Experimental data from PubChem BioAssay AID1942 (Johns Hopkins Ion Channel Center, 2009).
Out of some 2,400 compounds screened, about 580 (24%) were called active. The list is a sample of the results. Values without a mark were called inactive.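 How the source made its calls: active means activity change at or above the mean plus 3 SD of buffer wells without dofetilide, per plate; inactive means the rest.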

These compounds were tested against Potassium voltage-gated channel subfamily KQT member 2 (Rattus norvegicus) (UniProt O88943) (assay: KCNQ2 potentiation in CHO cells – cell-based, FluxOR thallium flux, counter-screen for hERG block protector project, confirmation (AID 1942;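 further: normalized value minus buffer-control mean plus three SD of buffer wells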)). Conditions: FluxOR thallium flux fluorescence, at 10 µM, active compounds read high.
Sequence of Potassium voltage-gated channel subfamily KQT member 2 (Rattus norvegicus) (O88943 whole entry, looked up): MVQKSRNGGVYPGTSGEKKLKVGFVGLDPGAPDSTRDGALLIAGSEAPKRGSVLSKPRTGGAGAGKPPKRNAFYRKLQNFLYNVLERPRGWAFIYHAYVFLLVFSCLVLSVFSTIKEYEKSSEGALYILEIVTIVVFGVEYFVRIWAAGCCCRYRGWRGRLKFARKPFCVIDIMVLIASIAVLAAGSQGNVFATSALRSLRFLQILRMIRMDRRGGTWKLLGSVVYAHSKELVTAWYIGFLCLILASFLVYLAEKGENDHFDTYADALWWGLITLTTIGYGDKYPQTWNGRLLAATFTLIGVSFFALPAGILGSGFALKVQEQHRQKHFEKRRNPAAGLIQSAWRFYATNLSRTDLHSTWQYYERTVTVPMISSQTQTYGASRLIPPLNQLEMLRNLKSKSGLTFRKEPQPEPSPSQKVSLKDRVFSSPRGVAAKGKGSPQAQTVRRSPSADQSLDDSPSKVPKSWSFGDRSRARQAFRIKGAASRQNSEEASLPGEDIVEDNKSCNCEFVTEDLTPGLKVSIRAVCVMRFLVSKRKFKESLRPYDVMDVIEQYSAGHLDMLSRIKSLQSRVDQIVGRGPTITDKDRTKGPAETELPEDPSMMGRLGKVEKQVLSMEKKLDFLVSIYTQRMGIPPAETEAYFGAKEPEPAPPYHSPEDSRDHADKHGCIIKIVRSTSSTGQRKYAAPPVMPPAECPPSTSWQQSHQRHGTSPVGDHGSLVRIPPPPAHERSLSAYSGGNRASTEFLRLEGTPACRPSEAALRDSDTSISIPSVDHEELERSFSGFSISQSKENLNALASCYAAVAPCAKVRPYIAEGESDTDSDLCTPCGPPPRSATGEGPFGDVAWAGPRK

SMILES	activity change, less the hit threshold
CCC1=C(OC(=O)N(CC)CC)N2C(=O)OC(=NCC3CC3)[C@]2(C)[C@H]2C1=CC[C@H]1C(=O)N(C)C(=O)[C@H]12	-15.9%
COc1ccc(/C=N/NC(=O)C(=O)N2CCCC2)cc1	-5%
O=C1CCN(S(=O)(=O)c2ccc(Cl)cc2)CCN1	-21.6%
CCCn1nnnc1NC(=O)c1cc(Cl)ccc1Cl	-33.4%
O=C(NC(=S)Nc1ccccc1Cl)c1ccco1	10.4% (active)
Cc1ccc(Cn2c(O)c(N=NC(=S)Nc3ccccc3F)c3ccccc32)cc1	-11.4%
Cc1ccnc(SCCn2c(N3CC(C)OC(C)C3)nc3c2c(=O)n(C)c(=O)n3C)n1 (stereo not given)	-16.5%
Clc1ccc(Nc2nc3cccnc3s2)cc1	-20.7%
COc1ccc(CC(=O)Nc2ccc(-c3noc(-c4ccccc4OC)n3)cc2)cc1	-16.7%
Cc1ccc(/C=C2/C(=N)N3N=C(CC(=O)N4CCCC4)SC3=NC2=O)cc1	-19.5%
O=C(Nc1ccc2[nH]c(=S)sc2c1)Nc1ccccc1F	-19%
COc1cccc(/C=C2/C(=O)NN(c3ccc(C)c(C)c3)C2=O)c1	-18%
O=C(Nc1cccn(Cc2c(Cl)cccc2Cl)c1=O)c1ccccc1Cl	-24.1%
COc1ccc(CCNC(=O)C2CCCN(S(C)(=O)=O)C2)cc1 (stereo not given)	-23.4%
Cc1ccc(C(=O)CC(=O)c2ccc(C)cc2O)cc1	-9.3%
O=C(NC(=S)N1CCN(c2nc(-c3ccccc3)cs2)CC1)c1cncc(Br)c1	45.1% (active)
C/C(Cl)=C\Cn1c(O)c(N=NC(N)=S)c2cc(Br)ccc21	16.1% (active)
CCNC(=O)NC1c2ccccc2CSc2ccccc21 (stereo not given)	-20.6%
O=S(=O)(c1ccc(F)c(F)c1)N1CCN(c2ncccn2)CC1	-26%
CC1=CCC[C@@H]2[C@@](C)(CC/C(C)=C/C(=O)O)[C@H](C)CC[C@@]12C	-3.2%
COC(=O)c1ccc(/C=C/c2ccc3cccc(OC)c3n2)cc1	-22.1%
CC1CCc2sc(-c3n[nH]c(=S)o3)cc2C1 (stereo not given)	20.7% (active)
CCCCNC1=CC(=O)C(=O)c2ccccc21	-18.9%
CCN(CC(=O)NCc1ccc(Cl)cc1)C(=O)CCOc1ccc(C)cc1	-24.3%
CSC1=C(C#N)C(CC(C)C)C2=C(CCCC2=O)N1 (stereo not given)	-12.3%
OCCN1CCN(c2ncnc3c2sc2nc(N4CCOCC4)c4c(c23)CCC4)CC1	-19.1%
COc1ccccc1NC(=S)N1CCCc2ccccc21	-23.2%
CC(NC(=O)CCCn1cc([N+](=O)[O-])cn1)c1ccccc1 (stereo not given)	-27%
O=C(O)c1cc(NN=C2c3ccccc3-c3ccccc32)ccc1Cl	32.4% (active)
Cc1cccc(NC(=O)COc2coc(CN3CCN(c4ccccc4)CC3)cc2=O)c1	-22.1%
